Screening data deposited in PubChem BioAssay by Broad Institute.
Many of the other results were omitted from the sample, so hits are more common in it than they were.
PD-1 reversal = activators reversing PD-1 mediated T-cell inhibition, primary screen, luminescence, primary human CD4 T cells, PD-L1 beads. CellTiter-Glo 96 h. 29,000 tested, under 10 active. activation, % (concentration not given with the values). AID 2316, 2010; call rule not given here
STK33 inh = STK33 kinase inhibitors, primary screen, biochemical, luminescence, ADP-Glo, MBP substrate; inhibition, % at 12.5 µM; actives 0.44% (n = 27,000); in the data active means inhibition above about 20%; inconclusive means no clear call, values can overlap the other calls
Target sequence (Q9BYT3 whole entry, looked up): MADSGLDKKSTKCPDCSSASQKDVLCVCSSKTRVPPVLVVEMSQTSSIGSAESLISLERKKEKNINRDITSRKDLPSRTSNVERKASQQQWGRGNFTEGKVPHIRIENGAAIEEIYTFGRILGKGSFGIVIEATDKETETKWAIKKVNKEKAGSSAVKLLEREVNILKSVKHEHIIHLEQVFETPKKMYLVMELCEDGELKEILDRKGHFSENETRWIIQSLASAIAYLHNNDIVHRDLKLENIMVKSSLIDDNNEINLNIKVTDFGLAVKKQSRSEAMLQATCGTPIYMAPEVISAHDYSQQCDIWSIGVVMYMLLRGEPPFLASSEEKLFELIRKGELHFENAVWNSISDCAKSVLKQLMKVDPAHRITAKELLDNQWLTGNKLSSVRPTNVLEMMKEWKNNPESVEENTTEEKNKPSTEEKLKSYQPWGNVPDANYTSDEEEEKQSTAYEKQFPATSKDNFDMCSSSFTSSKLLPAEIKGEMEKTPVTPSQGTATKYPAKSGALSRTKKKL
NOMO-1 viab = NOMO-1 AML cell viability reduction, primary screen, STK33 inhibitor project, CellTiter-Glo luminescence | actives 7.5% (n = 37,000) | inhibition, % (no concentration beside the values) | NOMO-1 AML viability, 72 h; in the data active means inhibition above about 80%; inconclusive means no clear call, values can overlap the other calls
Hits are given with their value; 0 = inactive; ? = inconclusive; - = not tested or not shown.

SMILES	PD-1 reversal	STK33 inh	NOMO-1 viab
C[C@H](CO)N1C[C@H](C)[C@H](CN(C)Cc2ccc(C(=O)Nc3ccccc3N)cc2)Oc2ccc(NC(=O)c3ccncc3)cc2CC1=O	0	-	127.7
COC(CCc1ccc(O)c(O)c1)CC(=O)CCc1ccc(O)c(O)c1 (stereo unspecified)	-	0	-
Cc1ccc(-c2csc3ncn(CC(=O)Nc4cc(Cl)ccc4Cl)c(=O)c23)cc1	-	0	0
CCCn1c2ccccc2c2nnc(Sc3ccc4nsnc4c3[N+](=O)[O-])nc21	-	0	105
C[C@@H]1CN([C@H](C)CO)C(=O)c2cc(NC(=O)Nc3ccccc3)ccc2O[C@@H]1CN(C)Cc1ccncc1	0	-	0
Cc1nn(C(C)(C)C)c(OC(=O)c2ccc(Cl)cc2)c1S(=O)(=O)c1ccccc1	0	0	121.1
O=C(CN(CCO)C(=O)c1ccc(Cl)cc1)Nc1ccc(F)cc1	0	0	0
O=C(c1ccccc1)c1cccc(N=Cc2c(O)[nH]c(=O)[nH]c2=O)c1	0	-	0
C[C@H]1CN([C@@H](C)CO)C(=O)c2cccc(NC(=O)Nc3ccccc3)c2O[C@@H]1CN(C)C(=O)Nc1ccc(C(F)(F)F)cc1	0	-	0
O=C(CC(c1ccccc1)c1ccccc1)NC1CCCC1	0	-	0
COc1cc(/C=C/C(=O)NCC(O)c2ccc(O)cc2)ccc1O (stereo unspecified)	-	0	-
C[C@@H]1CCCCO[C@@H](CN(C)Cc2ccc(C(=O)Nc3ccccc3N)cc2)[C@@H](C)CN([C@H](C)CO)C(=O)c2cc(NC(=O)C3CCCCC3)ccc2O1	0	-	123.4
C[C@@H]1CCCCO[C@@H](CN(C)Cc2ccc(C(=O)Nc3ccccc3N)cc2)[C@@H](C)CN([C@H](C)CO)C(=O)c2cc(NC(=O)Nc3ccc(F)cc3)ccc2O1	0	-	110.6
O=C(COc1ccccc1Cl)Nc1ccc(C(=O)Nc2ccccc2C(=O)O)cc1	-	0	0
OC(COc1ccccc1Cl)Cn1cnc2ccccc21 (stereo unspecified)	0	0	0
COc1ccc(OC)c(S(=O)(=O)Nc2ccc(C(N)=O)cc2)c1	0	0	0
C[C@@H]1CCCCO[C@@H](CN(C)Cc2ccc(C(F)(F)F)cc2)[C@@H](C)CN([C@H](C)CO)C(=O)c2cc(NC(=O)CCCCCC(=O)Nc3ccccc3N)ccc2O1	0	-	125
C[C@H]1CN([C@@H](C)CO)C(=O)c2cc(NC(=O)Nc3ccc(C(F)(F)F)cc3)ccc2O[C@@H]1CN(C)Cc1ccc(C(F)(F)F)cc1	0	0	114
C[C@H]1CN([C@@H](C)CO)C(=O)Cc2cc(NS(=O)(=O)c3ccc(Cl)cc3)ccc2O[C@H]1CN(C)Cc1ccc2c(c1)OCO2	-	0	0
Cc1ccc(-c2csc3ncnc(SCC(=O)Nc4ccccc4F)c23)cc1	0	0	0
COc1ccc(CN(C)C[C@H]2Oc3ccc(NC(=O)Nc4ccc(C(F)(F)F)cc4)cc3C(=O)N([C@@H](C)CO)C[C@H]2C)cc1	0	-	126
Cc1cc(O)c2c(c1)C(=O)c1cccc(O)c1C2=O	-	0	0
CCOC(=O)c1ccc(NC(=O)CSc2nccc(=O)[nH]2)cc1	0	0	0
C[C@@H]1CN([C@@H](C)CO)C(=O)c2cc(NS(=O)(=O)c3ccc(Cl)cc3)ccc2O[C@@H]1CN(C)Cc1ccc(Oc2ccccc2)cc1	-	-	114
Cc1ccc(S(=O)(=O)Nc2ccc3c(c2)C(=O)N([C@@H](C)CO)C[C@H](C)[C@@H](CN(C)Cc2ccc(Cl)c(Cl)c2)O3)cc1	0	-	106
SMILES	PD-1 reversal	STK33 inh	NOMO-1 viab
NC(=O)NCCc1ccccc1	0	-	0
C[C@@H]1CCCCO[C@@H](CN(C)S(=O)(=O)c2cccs2)[C@@H](C)CN([C@H](C)CO)C(=O)c2cc(NC(=O)Nc3ccc(C(F)(F)F)cc3)ccc2O1	-	0	0
CS/C(N)=N/C(N)=Nc1ccc(Cl)cc1	0	-	0
CCC(=O)Nc1nonc1-c1nc2ccccc2n1Cc1cc(OC)ccc1C	0	0	130
O/N=C(/C(=N/O)c1ccccc1)c1ccccc1	0	-	0
O=C(c1ccccc1Cl)n1nc(-c2ccccc2)nc1NCc1ccco1	0	0	0
COc1ccc(N(CC(=O)Nc2ccc(I)cc2C)S(C)(=O)=O)cc1Cl	0	0	0
COC(=O)c1c(NC(=O)COc2cccc(Cl)c2)sc2c1CCC2	0	0	0
Cc1c(Cl)ccc2c(C(=O)Nc3ccc(S(=O)(=O)N4CCOCC4)cc3)cc(-c3cccnc3)nc12	-	0	0
C[C@@H]1CN([C@@H](C)CO)C(=O)Cc2cc(NC(=O)Nc3ccc(C(F)(F)F)cc3)ccc2O[C@@H]1CN(C)CC1CCCCC1	0	0	104
C[C@H](CO)N1C[C@H](C)[C@H](CN(C)Cc2ccc(C(=O)Nc3ccccc3N)cc2)Oc2ccc(NC(=O)Cc3ccccc3)cc2CC1=O	0	-	128
C[C@@H]1CN([C@@H](C)CO)C(=O)c2cc(NC(=O)CCCCCC(=O)Nc3ccccc3N)ccc2O[C@@H]1CN(C)Cc1ccc2c(c1)OCO2	0	-	95
Cc1ccc(S(=O)(=O)Nc2ccc3c(c2)CC(=O)N([C@H](C)CO)C[C@@H](C)[C@@H](CN(C)Cc2ccccc2)O3)cc1	0	0	85
C/C=C1\[C@H](O[C@@H]2O[C@H](CO)[C@@H](O)[C@H](O)[C@H]2O)OC=C(C(=O)O)[C@H]1CC(=O)OCCc1ccc(O)cc1	0	0	0
C[C@@H]1CN([C@H](C)CO)C(=O)c2cccc(NC(=O)C3CCCCC3)c2O[C@@H]1CN(C)Cc1ccc(Cl)c(Cl)c1	0	-	0
C=CC[C@@]1(C(=O)NCc2ccccc2)N=C(c2ccc(OCCCO)cc2)O[C@@H]1c1ccccc1	-	0	-
O=C(NCc1c(OC(=O)c2ccccc2[N+](=O)[O-])ccc2ccccc12)c1ccccc1	-	0	-
COc1ccc(C(O)CNC(=O)/C=C/c2ccccc2)cc1 (stereo unspecified)	0	0	112.4
C[C@H](CO)N1C[C@H](C)[C@H](CN(C)Cc2ccc(C(F)(F)F)cc2)Oc2ccc(NC(=O)Nc3ccc4c(c3)OCO4)cc2CC1=O	-	-	104
C[C@@H]1CCCCO[C@@H](CN(C)Cc2ccc3c(c2)OCO3)[C@@H](C)CN([C@H](C)CO)C(=O)c2cc(N(C)C)ccc2O1	-	0	0
Cc1cc(C)n(-c2nc3ccc([N+](=O)[O-])cc3nc2-n2nc(C)cc2C)n1	0	0	0
O=C(c1ccc(NS(=O)(=O)c2cccc3cccnc23)cc1)N1CCOCC1	0	0	0
C[C@H]1CN([C@@H](C)CO)C(=O)c2cc(NS(=O)(=O)c3ccccc3)ccc2O[C@H]1CN(C)Cc1ccc(Oc2ccccc2)cc1	0	0	0
O=C(CN1CCc2ccccc21)Nc1scc2c1c(=O)oc1ccccc12	0	-	0
CCOC(=O)CSc1nc2cccnc2s1	0	-	0
COC(=O)C1=C(C)NC(C)=C(C(=O)OCCCN2CCC(c3ccccc3)(c3ccccc3)CC2)C1c1cccc([N+](=O)[O-])c1 (stereo unspecified)	-	0	120
